{"source": "PubChem BioAssay (Tox21)", "note": "Results filed as inconclusive are left out. Values without a mark were called inactive. The source made the active and inactive calls. Calls follow the shape of the dose curve; as a rule, active = well fitted cell-killing curve with a large enough effect in the repeat runs; inconclusive = weak or mixed curves; inactive = flat fitted curve, though single readings scatter. % is scaled to controls: 0 for no effect and ±100 for the full control effect."}
{"experiment": "qHTS RealTime-Glo MT Cell Viability Assay in HepG2 cells - 8 hour (AID 1224873); also: nearly all actives have a fitted effect of over 55% in size", "conditions": "RealTime-Glo luminescence; series mostly up to 76.8 µM; viability change, negative = cytotoxic: at the top concentration", "description": "National Center for Advancing Translational Sciences [NCATS]\nNIH Chemical Genomics Center [NCGC]\nU.S. Environmental Protection Agency [EPA]\nNational Institutes of Environmental Health Sciences [NIEHS]\nNational Toxicology Program [NTP]\nU.S. Food and Drug Administration [FDA]\nMeasure of cell viability is critical in the cell-base assay. Analysis of cell viability is necessary for the characterization of cell responses to cytotoxic drugs and environmental stress. A RealTime-Glo MT Cell Viability Assay to monitor cell viability in real time of continues cell culture during 40 hours of compound treatment was used to screen Tox21 10K library compounds in HepG2 cells. The RealTime-Glo MT Cell Viability Assay is a nonlytic, homogeneous, bioluminescent method to measure cell viability in real time using a simple, plate-based method. The assay involves adding NanoLuc luciferase and a cell-permeant prosubstrate to cells in culture. Viable cells reduce the proprietary prosubstrate to generate a substrate for NanoLuc luciferase. This substrate diffuses from cells into the surrounding culture medium, where it is rapidly used by the NanoLuc Enzyme to produce a luminescent signal. The signal correlates with the number of viable cells, making the assay well suited for cytotoxicity studies.\nTox21 Assay Protocol Summary:\nThe mixture of HepG2 cell suspension and reagents were dispensed at 600cells/6 ul/well in 1536-well tissue culture treated black solid bottom plates using a Multidrop dispenser. After the assay plates were incubated at a 37 C/5% CO2 incubator for 5 hours, 23 nL of compounds dissolved in DMSO, positive and negative controls was transferred to the assay plate by a pintool work station. The plates were incubated at 37 C for 40 hours. The luminescence intensity were measured at 0h, 8h, 16h, 24h, 32h and 40h time points using ViewLux plate reader during compound treatment."}
{"smiles": "CCNc1nc(Cl)nc(NC(C)(C)C)n1", "viability change, negative = cytotoxic": "2.47%"}
{"smiles": "O=C(Cl)CCl", "viability change, negative = cytotoxic": "0.867%"}
{"smiles": "CCCCCCCC(=O)Cl", "viability change, negative = cytotoxic": "1.56%"}
{"smiles": "NC(=O)CS(=O)C(c1ccccc1)c1ccccc1", "note": "(stereo not given)", "viability change, negative = cytotoxic": "6.16% [at 35.3 µM]"}
{"smiles": "CC(C)(C)c1cc(O)ccc1O", "outcome": "inactive"}
{"smiles": "CCN(CC)C1CCCCC1", "viability change, negative = cytotoxic": "5.57%"}
{"smiles": "CN(CCO)CCO", "viability change, negative = cytotoxic": "-3.17%"}
{"smiles": "CNC(=O)NC(O)C(Cl)(Cl)Cl", "note": "(stereo not given)", "viability change, negative = cytotoxic": "0.0139% [at 35.3 µM]"}
{"smiles": "ClC1=C(Cl)C2(Cl)C(CBr)CC1(Cl)C2(Cl)Cl", "note": "(stereo not given)", "viability change, negative = cytotoxic": "0.413% [at 35.3 µM]"}
{"smiles": "Cc1ccc(S(=O)(=O)N[C@@H](CCCCN)C(=O)CCl)cc1", "viability change, negative = cytotoxic": "0.348% [at 35.3 µM]"}
{"smiles": "COc1cccc(C=O)c1", "viability change, negative = cytotoxic": "-5.9%"}
{"smiles": "O=C(O)c1c(Cl)ccc2cc(Cl)cnc12", "viability change, negative = cytotoxic": "1.27%"}
{"smiles": "CCc1cc(OC)c(C[C@H](C)N)cc1OC", "viability change, negative = cytotoxic": "-0.33%"}
{"smiles": "ClC(Cl)(Cl)Cl", "viability change, negative = cytotoxic": "0.985%"}
{"smiles": "CC(Cc1ccccc1)NCCn1cnc2c1c(=O)n(C)c(=O)n2C", "note": "(stereo not given)", "viability change, negative = cytotoxic": "-7.76%"}
{"smiles": "Cl/C=C/CCl", "viability change, negative = cytotoxic": "-0.881%"}
{"smiles": "CC(C)(C)C(=O)C(Cl)Cl", "viability change, negative = cytotoxic": "0.437%"}
{"smiles": "CCOc1cc(OP(=S)(OC)OC)nc(CC)n1", "viability change, negative = cytotoxic": "0.318%"}
{"smiles": "[P]#[In]", "viability change, negative = cytotoxic": "3.73%"}
{"smiles": "CC(C)(O)C(Cl)(Cl)Cl", "viability change, negative = cytotoxic": "1.31% [at 35.3 µM]"}
{"smiles": "CCC(=O)c1ccc(Cl)cc1", "viability change, negative = cytotoxic": "0.876%"}
{"smiles": "CC[C@@H](CO)NC(=O)[C@@H]1C=C2c3cccc4c3c(cn4C)C[C@H]2N(C)C1", "viability change, negative = cytotoxic": "5.81% [at 35.3 µM]"}
{"smiles": "C=C(C)[C@H]1CN[C@H](C(=O)O)[C@H]1CC(=O)O", "viability change, negative = cytotoxic": "4.49% [at 35.3 µM]"}
{"smiles": "CC(C)(C)C(=O)Cl", "viability change, negative = cytotoxic": "-0.119%"}
{"smiles": "CCCOc1nn(C(=O)NS(=O)(=O)c2ccccc2C(=O)OC)c(=O)n1C", "viability change, negative = cytotoxic": "2.24%"}
{"smiles": "COc1ccc(C=O)cc1O", "viability change, negative = cytotoxic": "-11.4%"}
{"smiles": "CCC(CC)(CNC(=O)CCCO)c1cccc(OC)c1", "viability change, negative = cytotoxic": "8.91% [at 35.3 µM]"}
{"smiles": "O=C(Cl)c1ccccc1", "viability change, negative = cytotoxic": "-0.371%"}
{"smiles": "S=C=S", "viability change, negative = cytotoxic": "0.0411%"}
{"smiles": "CON(C)C(=O)Nc1ccc(Br)cc1", "viability change, negative = cytotoxic": "3.24%"}
{"smiles": "CC1NCCOC1c1ccccc1", "note": "(stereo not given)", "viability change, negative = cytotoxic": "9.18% [at 35.3 µM]"}
{"smiles": "O=C1CC(=O)NC(=O)N1", "viability change, negative = cytotoxic": "3.8%"}
{"smiles": "O=c1[nH]oc2c1CCNC2", "viability change, negative = cytotoxic": "0.342% [at 35.3 µM]"}
{"smiles": "CC#Cc1cc(C)nc(Nc2ccccc2)n1", "viability change, negative = cytotoxic": "-14.7%"}
{"smiles": "N#CN=C1SCCN1Cc1ccc(Cl)nc1", "viability change, negative = cytotoxic": "0.0306%"}
{"smiles": "Cn1c(N)nc2c3cccnc3ccc21", "viability change, negative = cytotoxic": "0.655%"}
{"smiles": "CC(C)[N+](C)(CCC(C(N)=O)(c1ccccc1)c1ccccc1)C(C)C", "viability change, negative = cytotoxic": "-6.72% [at 35.3 µM]"}
{"smiles": "C#CCOC(=O)/C=C(C)/C=C/CC(C)CCCC(C)C", "note": "(stereo not given)", "viability change, negative = cytotoxic": "-9.39%"}
{"smiles": "CCC(=O)OC1(c2ccccc2)CCN(C)CC1", "viability change, negative = cytotoxic": "-4.51%"}
{"smiles": "CC(C)(N)Cc1ccccc1Cl", "viability change, negative = cytotoxic": "11.3% [at 35.3 µM]"}
